Source: PubChem
In the library only some 0.93% were active in any assay of this set; here they are far more common.
CDC25B CDK2 inh: human CDC25B-CDK2/CyclinA binding inhibition; P30305+P24941; HTRF CDC25B-CDK2/CyclinA binding, anti-His/anti-Flag; stronger effect = higher value; z-score (test concentration not listed); 0.72% of 94,000 active; AID 1259370; in the data active = z-score above about 3.2
TAR Tat displ: HIV-1 TAR-Tat binding disruption; HIV-1 TAR RNA, Tat peptide displacement FRET; stronger effect = higher value; z-score (no concentration beside the values); 0.6% of 100,000 active; active = z-score of 3 or more in at least 2 runs
Of the large screens only hits and unclear results are named; the others gave an inactive call; ! = a repeat was not active.

CCn1nc(C)c(Br)c1C(=O)Oc1ccc(Cl)cc1	none (no result: TAR Tat displ)
NC(=O)Cn1cnc2c(nnn2Cc2ccccc2F)c1=O	none
COc1ccc(C2C3=C(CC(c4ccco4)CC3=O)Nc3nc4ccccc4n32)cc1 (configuration not stated)	none
O=C(CSc1nc2ccccc2c(=O)[nH]1)Nc1cccc(Cl)c1	none (no result: CDC25B CDK2 inh)
O=C(CCc1nnc2ccc(NCc3cccnc3)nn12)NC1CCCC1	none (no result: CDC25B CDK2 inh)
COc1cc2c(cc1OC)C1CC(=O)N(Cc3ccco3)C(=O)N1CC2 (configuration not stated)	none (no result: CDC25B CDK2 inh)
COc1ccc2c(c1)[C@@H]1C=CC[C@@H]1[C@H](c1ccc(C(=O)O)cc1)N2	TAR Tat displ 14
CCN(CC)c1ccc(CNCCCSc2nnnn2C)cc1	none
Cc1noc2ncnc(N3CCCC(C(=O)N4CCCc5ccccc54)C3)c12 (configuration not stated)	none (no result: CDC25B CDK2 inh)
O=C(O)c1cc(-c2cn[nH]c2-c2ccccc2)nc2ccc3ccccc3c12	CDC25B CDK2 inh 22 (no result: TAR Tat displ)
CC(C)N(C(=S)Nc1ccc2nc3c4ccccc4c4ccccc4c3nc2c1)C(C)C	CDC25B CDK2 inh 10.1 (no result: TAR Tat displ)
COC(=O)c1ccc(N2CSC3=C(C#N)C(c4ccc(F)cc4)CC(=O)N3C2)cc1 (configuration not stated)	CDC25B CDK2 inh 6.6
COc1ccccc1CN[C@H]1CS(=O)(=O)C[C@@H]1S(=O)(=O)c1ccc(F)cc1	none
O=C(O)Cc1c(C(=O)O)nc2ccccc2c1C(=O)O	none
O=C(Cn1c(=O)oc2ccccc21)Nc1ccc(Cl)cc1F	none (no result: CDC25B CDK2 inh)
O=C(O)c1ccc2nc3c(nc2c1)-c1cccc2cccc-3c12	TAR Tat displ 5.9
O=S(=O)(NCCS(=O)(=O)N1CCN(c2ccccc2)CC1)c1ccc(Br)cc1	none (no result: CDC25B CDK2 inh)
CCOCCCNc1cc(N2CCC(C)CC2)c2noc3c2c1C(=O)c1ccccc1-3	none
CSc1nc2c(c(=O)[nH]1)C(c1cc(F)ccc1F)CC(=O)N2 (configuration not stated)	none
Cc1cccc(Cn2cc3c(=O)[nH]nc-3c3cc(F)ccc32)c1	none
O=C(CCC(=O)N1c2ccccc2NC2=C(C(=O)CCC2)C1c1ccco1)NC1CCCCC1 (configuration not stated)	TAR Tat displ 3.6 (no result: CDC25B CDK2 inh)
Cc1ccc2nc(NC3=NCN(CCN4CCOCC4)CN3)nc(C)c2c1	none
Cc1cc2c(NC(=O)c3ccccc3C(=O)O)cccc2nn1	CDC25B CDK2 inh 21 (no result: TAR Tat displ)
COC(=O)CN(C#N)c1nc(N(C)C)nc(N(C)C)n1	none
CN(C)c1ccc(C2Nc3ccccc3NC3=C2C(=O)CC(c2cccs2)C3)cc1 (configuration not stated)	CDC25B CDK2 inh 7.4
COc1ccc(Nc2nc(N3CCCC3)nc(N)c2[N+](=O)[O-])cc1	none (no result: CDC25B CDK2 inh)
CCCC(=O)N1c2ccccc2C(=C2SC(C(=O)OC)=C(C(=O)OC)S2)C(=S)C1(C)C	none
COC(=O)c1ccc2c(c1)C1C=CCC1[C@@H](c1ccc(C(=O)O)cc1)N2 (some centres not stated)	TAR Tat displ 7.4
CC(C)c1ccc(NS(=O)(=O)c2cc(-c3noc(C4CC4)n3)cs2)cc1	none (no result: CDC25B CDK2 inh)
O=c1c(O)c(-c2ccccc2)oc2cc(O)cc(O)c12	none (no result: CDC25B CDK2 inh)
COc1ccc(N2CSC3=C(C#N)C(c4ccc(O)c(OC)c4)CC(=O)N3C2)c(OC)c1 (configuration not stated)	CDC25B CDK2 inh 3.5
COc1cc(NC(=O)Nc2nnc(CC(=O)N3CCCC3)s2)cc(OC)c1	none (no result: CDC25B CDK2 inh)
O=c1oc2ccccc2cc1-c1cn2cc(Cl)cc(Cl)c2n1	none (no result: TAR Tat displ)
COc1ccc(-c2c(C(F)(F)F)oc3c(CN4CCCC4)c(O)ccc3c2=O)cc1OC	none
O=C(NC1CC1)c1ccc(NC(=O)c2nsc3ccccc23)cc1	none
CC1(C)CC(=O)c2sc(NC(=O)CSc3nc(-c4ccccc4)c(C#N)c(=O)[nH]3)nc2C1	none
CN1C(C(=O)NCc2ccc(F)cc2)=CC(c2ccc(F)cc2)=NS1(=O)=O	none
COc1cccc2c1Oc1nc(-c3cc(Br)ccc3O)[nH]c(=O)c1C2	TAR Tat displ 18
COCCNC(=O)Nc1ccc2nc3c4ccccc4c4ccccc4c3nc2c1	CDC25B CDK2 inh 20 (no result: TAR Tat displ)
CCOc1ccccc1C(c1c(C)[nH][nH]c1=O)c1c(C)[nH][nH]c1=O	none
CN(C)S(=O)(=O)N(CC(=O)N1CCc2ccccc2C1)c1ccccc1	TAR Tat displ 11
CC(=O)Nc1ccc(Nc2ncnc3c2c(-c2ccccc2)cn3-c2ccc(F)cc2)cc1	none (no result: TAR Tat displ)
CCOc1cccc(-c2nc(=S)c3c([nH]2)Oc2c(cccc2OC)C3)c1O	TAR Tat displ 23
O=C(NCc1ccc(F)cc1)NCc1cccn1Cc1ccc(F)cc1	none (no result: CDC25B CDK2 inh)
COc1ccccc1-n1cnc2cc(Nc3nnc(C)c4ccccc34)ccc21	none
CCOc1ccc(C2c3c(oc4cc(C)c(C)cc4c3=O)C(=O)N2CCCN2CCOCC2)cc1 (configuration not stated)	none
O=C(CSc1ncnc2c1sc1cccc(F)c12)NCc1ccco1	none (no result: CDC25B CDK2 inh)
CC(=O)Nc1nc2c(s1)Cc1ccccc1-2	CDC25B CDK2 inh 18 (no result: TAR Tat displ)
CCc1cccc2c1N[C@@H](c1ccc(C(=O)O)cc1)[C@H]1CC=C[C@@H]21	none (no result: TAR Tat displ)
O=C(NNc1cc(C(F)(F)F)nc2ccccc12)Nc1ccccc1	none (no result: TAR Tat displ)
COc1cccc(-c2nc3c(c(=O)[nH]2)Cc2cccc(OC)c2O3)c1O	TAR Tat displ 12
Cc1nnc2n(c1=O)C(CS(=O)(=O)c1ccccc1)CS2 (configuration not stated)	none
O=c1[nH]c2ccc(NCc3ccc(-c4ccc(Cl)cc4)o3)cc2[nH]1	CDC25B CDK2 inh 10
CCN1CCN(c2cc(NCC(=O)O)c3c4c(onc24)-c2ccccc2C3=O)CC1	none
CCOC(=O)c1ccc2c(c1)[C@@H]1C=CC[C@@H]1[C@H](c1ccc(C(=O)OC)cc1)N2	none
CCOC(=O)N1CCN(C(=O)CCc2c(C)nc3c(c2C)c(=O)n(C)c(=O)n3C)CC1	none
O=c1[nH]c2ccc(NCc3ccc(-c4ccccc4)o3)cc2[nH]1	none
O=C(CSc1c2c(nc3cc(Cl)ccc13)CCCC2)N1CCN(c2ccccc2)CC1	none (no result: TAR Tat displ)
Cc1ccc2c(C)nc(Nc3nc4c(c(=O)[nH]3)CCC4)nc2c1	CDC25B CDK2 inh 10 (no result: TAR Tat displ)
O=C1c2ccccc2-c2onc3c(N4CCN(C(=O)c5ccco5)CC4)cc(NCCO)c1c23	TAR Tat displ 7.4
CCS(=O)(=O)N1CCCc2ccc(NS(=O)(=O)c3ccc4c(c3)OCCO4)cc21	none (no result: CDC25B CDK2 inh)
Cc1ccccc1C1CC(=O)N2CN(c3ccccc3F)CSC2=C1C#N (configuration not stated)	CDC25B CDK2 inh 5.1
COc1ccc(Cn2cc3c(-c4ccccc4)nnc-3c3cc4c(cc32)OCCO4)cc1	CDC25B CDK2 inh 7.4
Cc1[nH]c(=O)[nH]c(=O)c1S(=O)(=O)Nc1ccc(-c2ccno2)cc1	none (no result: CDC25B CDK2 inh)
O=C(CSc1nc2ccccc2c(=O)[nH]1)NC1CCCC1	none (no result: CDC25B CDK2 inh)
COCCNc1cc(N2CCN(C(=O)c3ccco3)CC2)c2noc3c2c1C(=O)c1ccccc1-3	none
N=C(N)c1ccc2cc(OC(=O)c3ccc(N=C(N)N)cc3)ccc2c1	none (no result: CDC25B CDK2 inh)
CCC(=O)NCCc1cc2c(OC)ccc(OC)c2[nH]c1=O	none (no result: TAR Tat displ)
Cc1ccc(S(=O)(=O)Nc2c3ccccc3c(O)c3c4c(oc23)CC(C)(C)CC4=O)cc1	CDC25B CDK2 inh 18 (no result: TAR Tat displ)
O=C(CCC(=O)n1ncc2ccc(Cl)cc21)NC1CCCC1	none
CCc1nonc1NC(=O)c1oc2ccc(C)cc2c1C	none
